In the supplement of paper PMC10849652:
Targets with a hit are over-represented here; the source holds about 7,900 in all. About 0.6% of all pairs of compound and target were hits. Values without a mark were called inactive.

Experiments:
Assay in all cases: log2 fold change, soluble protein after heating vs DMSO (PISA); higher = thermal stabilisation; K562 cells, 10 uM, 30 min; active = over 0.2 and 3.5 SD of the protein, either way, in both replicates (recomputed)
[1] = compound: CC[C@@H]1C(=O)N(C)c2cnc(Nc3ccc(C(=O)NC4CCN(C)CC4)cc3OC)nc2N1C1CCCC1
In short: (§1)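 K562 cells at 2×10^6 cells/mL were given 10 μM compound for 30 min. Aliquots then went through 3 min of heating across 48°C-58°C, were pooled, and were extracted in PBS with 0.5% NP-40 at 4°C, and the supernatant after 21,000xg for 90 min was quantified by TMTpro 16plex LC-MS/MS with channel sums equalised. Thermal stability relative to control samples, from duplicates, is given as log2 fold change.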

volasertib = compound: CC[C@@H]1C(=O)N(C)c2cnc(Nc3ccc(C(=O)N[C@H]4CC[C@H](N5CCN(CC6CC6)CC5)CC4)cc3OC)nc2N1C(C)C [volasertib]
In short: as §1

[2] = compound: CC[C@H](C)N1C=C(C2=C(C=C(C=C21)C3=CN=C(C=C3)N4CCNCC4)C(=O)NCC5=C(C=C(NC5=O)C)C)C
In short: as §1

epoxomicin = compound: CC[C@H](C)[C@@H](C(=O)N[C@@H]([C@@H](C)O)C(=O)N[C@@H](CC(C)C)C(=O)[C@]1(CO1)C)NC(=O)[C@H]([C@@H](C)CC)N(C)C(=O)C [epoxomicin]
In short: as §1

[3] = compound: CCn1c(C(=O)N(C2CC2)C2CC2)cc2c3c(ncn3C)c(Nc3cc(C)n(C)n3)nc21
In short: as §1

[4] = compound: CCn1cc(-c2ccnc3[nH]c(-c4cccc(CN(C)C)c4)cc23)c(-c2ccc(NC(=O)N(C)C)cc2)n1
In short: as §1

[5] = compound: CN(C)CC(=O)Nc1ccc2[nH]c(=O)c3ccccc3c2c1
In short: as §1

rosiglitazone = compound: CN(CCOC1=CC=C(C=C1)C[C@H]2C(=O)NC(=O)S2)C3=CC=CC=N3 (racemic) [rosiglitazone]
In short: as §1

[6] = compound: CN1C2=C(C3=C1C(=O)N(N=C3)CC4=CC(=CC=C4)N)SC(=C2)S(=O)C
In short: as §1

[7] = compound: CN1CCC(CNc2ccc3ncc(-c4cccc(OC(F)(F)F)c4)n3n2)CC1
In short: as §1

saracatinib = compound: CN1CCN(CCOc2cc(OC3CCOCC3)c3c(Nc4c(Cl)ccc5c4OCO5)ncnc3c2)CC1 [saracatinib]
In short: as §1

sotrastaurin = compound: CN1CCN(c2nc(C3=C(c4c[nH]c5ccccc45)C(=O)NC3=O)c3ccccc3n2)CC1 [sotrastaurin]
In short: as §1

alvocidib = compound: CN1CC[C@H](c2c(O)cc(O)c3c(=O)cc(-c4ccccc4Cl)oc23)[C@H](O)C1 [alvocidib]
In short: as §1

Tubastatin A = compound: CN1CCc2c(c3ccccc3n2Cc2ccc(C(=O)NO)cc2)C1 [Tubastatin A]
In short: as §1

[8] = compound: CNC(=O)C1=CC=CC=C1NC2=NC(=NC=C2Cl)NC3=C(C=C(C=C3)N4CCOCC4)OC
In short: as §1

defactinib = compound: CNC(=O)c1ccc(Nc2ncc(C(F)(F)F)c(NCc3nccnc3N(C)S(C)(=O)=O)n2)cc1 [defactinib]
In short: as §1

rucaparib = compound: CNCc1ccc(-c2[nH]c3cc(F)cc4c3c2CCNC4=O)cc1 [rucaparib]
In short: as §1

[9] = compound: CNc1nc(-c2ccc3c(N)n[nH]c3c2)cc(N2C[C@@H](C(=O)NC3CCCCC3)CC[C@H]2C)n1
In short: as §1

encorafenib = compound: COC(=O)N[C@@H](C)CNc1nccc(-c2cn(C(C)C)nc2-c2cc(Cl)cc(NS(C)(=O)=O)c2F)n1 [encorafenib]
In short: as §1

[10] = compound: COC(=O)[C@H](CCSC)NC(=O)C1=C(C=C(C=C1)NC[C@H](CS)N)C2=CC=CC=C2
In short: as §1

UniProt Q9C0E8, sequence (Q9C0E8 whole entry, looked up): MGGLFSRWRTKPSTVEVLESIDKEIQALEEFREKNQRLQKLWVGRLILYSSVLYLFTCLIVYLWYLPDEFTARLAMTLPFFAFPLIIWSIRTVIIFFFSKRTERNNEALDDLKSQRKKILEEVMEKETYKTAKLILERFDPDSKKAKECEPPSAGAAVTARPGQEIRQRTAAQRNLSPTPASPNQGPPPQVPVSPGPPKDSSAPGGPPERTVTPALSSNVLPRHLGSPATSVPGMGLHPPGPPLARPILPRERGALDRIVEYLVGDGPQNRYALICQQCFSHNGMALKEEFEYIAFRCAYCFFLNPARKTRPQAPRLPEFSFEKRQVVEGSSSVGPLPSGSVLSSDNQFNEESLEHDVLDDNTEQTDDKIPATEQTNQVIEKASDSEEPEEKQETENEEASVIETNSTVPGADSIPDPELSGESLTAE
UniProt Q96P70, sequence (Q96P70 whole entry, looked up): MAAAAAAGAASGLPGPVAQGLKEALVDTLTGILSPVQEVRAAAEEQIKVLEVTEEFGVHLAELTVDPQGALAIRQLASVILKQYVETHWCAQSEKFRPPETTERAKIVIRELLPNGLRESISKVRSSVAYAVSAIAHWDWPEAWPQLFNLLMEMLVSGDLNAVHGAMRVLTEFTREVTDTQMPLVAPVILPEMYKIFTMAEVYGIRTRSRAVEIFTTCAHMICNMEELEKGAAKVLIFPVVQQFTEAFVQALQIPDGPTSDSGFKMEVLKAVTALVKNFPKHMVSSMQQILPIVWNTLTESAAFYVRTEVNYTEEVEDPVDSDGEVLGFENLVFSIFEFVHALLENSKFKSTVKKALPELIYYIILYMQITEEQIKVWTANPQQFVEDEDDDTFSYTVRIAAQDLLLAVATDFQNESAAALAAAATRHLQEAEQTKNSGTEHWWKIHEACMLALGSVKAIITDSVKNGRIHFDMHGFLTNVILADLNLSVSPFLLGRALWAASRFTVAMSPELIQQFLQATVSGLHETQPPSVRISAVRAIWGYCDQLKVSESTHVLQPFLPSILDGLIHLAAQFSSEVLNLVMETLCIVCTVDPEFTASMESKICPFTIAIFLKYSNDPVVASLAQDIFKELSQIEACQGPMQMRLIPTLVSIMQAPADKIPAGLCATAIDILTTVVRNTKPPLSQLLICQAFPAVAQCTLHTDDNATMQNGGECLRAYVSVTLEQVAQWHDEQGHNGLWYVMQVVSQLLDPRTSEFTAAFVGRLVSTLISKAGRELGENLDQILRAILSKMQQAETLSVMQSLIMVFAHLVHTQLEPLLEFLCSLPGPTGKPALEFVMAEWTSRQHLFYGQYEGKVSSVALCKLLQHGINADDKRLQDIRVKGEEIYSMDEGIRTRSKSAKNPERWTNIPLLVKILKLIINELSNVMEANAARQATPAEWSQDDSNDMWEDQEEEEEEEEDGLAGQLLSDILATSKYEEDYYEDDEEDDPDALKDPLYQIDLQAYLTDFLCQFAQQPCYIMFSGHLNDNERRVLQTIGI
UniProt P13473, sequence (P13473 whole entry, looked up): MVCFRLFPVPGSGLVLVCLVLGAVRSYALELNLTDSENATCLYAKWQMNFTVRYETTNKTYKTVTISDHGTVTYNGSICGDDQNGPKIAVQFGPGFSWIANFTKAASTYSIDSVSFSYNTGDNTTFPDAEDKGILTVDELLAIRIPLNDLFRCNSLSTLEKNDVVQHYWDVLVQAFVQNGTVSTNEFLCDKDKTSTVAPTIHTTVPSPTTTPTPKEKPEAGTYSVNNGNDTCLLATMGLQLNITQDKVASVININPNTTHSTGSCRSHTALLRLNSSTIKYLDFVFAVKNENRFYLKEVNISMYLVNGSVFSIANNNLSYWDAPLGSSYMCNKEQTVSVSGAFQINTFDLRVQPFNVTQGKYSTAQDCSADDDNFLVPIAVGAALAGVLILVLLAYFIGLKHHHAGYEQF
UniProt Q13422, sequence (Q13422 whole entry, looked up): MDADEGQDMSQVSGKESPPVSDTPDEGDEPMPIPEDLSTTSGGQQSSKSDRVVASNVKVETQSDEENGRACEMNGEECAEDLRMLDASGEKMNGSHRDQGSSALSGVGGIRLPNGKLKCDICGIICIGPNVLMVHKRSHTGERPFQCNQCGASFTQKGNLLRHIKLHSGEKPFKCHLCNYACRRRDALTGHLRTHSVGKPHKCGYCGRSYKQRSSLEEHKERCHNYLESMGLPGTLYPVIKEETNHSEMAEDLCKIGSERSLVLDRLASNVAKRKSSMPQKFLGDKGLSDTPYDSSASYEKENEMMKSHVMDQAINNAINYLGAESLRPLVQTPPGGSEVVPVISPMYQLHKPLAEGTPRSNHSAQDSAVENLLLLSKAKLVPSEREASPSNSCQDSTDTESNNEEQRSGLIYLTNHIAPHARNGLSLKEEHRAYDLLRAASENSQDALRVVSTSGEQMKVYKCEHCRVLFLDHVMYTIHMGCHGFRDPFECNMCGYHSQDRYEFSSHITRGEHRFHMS
UniProt P29966, sequence (P29966 whole entry, looked up): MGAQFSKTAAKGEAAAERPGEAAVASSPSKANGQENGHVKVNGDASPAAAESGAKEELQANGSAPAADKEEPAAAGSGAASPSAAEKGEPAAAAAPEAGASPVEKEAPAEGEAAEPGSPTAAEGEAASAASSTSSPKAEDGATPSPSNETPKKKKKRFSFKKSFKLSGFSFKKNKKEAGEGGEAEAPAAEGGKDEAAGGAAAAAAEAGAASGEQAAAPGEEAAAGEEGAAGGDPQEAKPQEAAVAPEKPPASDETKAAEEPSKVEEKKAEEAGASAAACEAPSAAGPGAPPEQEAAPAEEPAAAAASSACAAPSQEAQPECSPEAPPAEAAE
UniProt Q9H9P8, sequence (Q9H9P8 whole entry, looked up): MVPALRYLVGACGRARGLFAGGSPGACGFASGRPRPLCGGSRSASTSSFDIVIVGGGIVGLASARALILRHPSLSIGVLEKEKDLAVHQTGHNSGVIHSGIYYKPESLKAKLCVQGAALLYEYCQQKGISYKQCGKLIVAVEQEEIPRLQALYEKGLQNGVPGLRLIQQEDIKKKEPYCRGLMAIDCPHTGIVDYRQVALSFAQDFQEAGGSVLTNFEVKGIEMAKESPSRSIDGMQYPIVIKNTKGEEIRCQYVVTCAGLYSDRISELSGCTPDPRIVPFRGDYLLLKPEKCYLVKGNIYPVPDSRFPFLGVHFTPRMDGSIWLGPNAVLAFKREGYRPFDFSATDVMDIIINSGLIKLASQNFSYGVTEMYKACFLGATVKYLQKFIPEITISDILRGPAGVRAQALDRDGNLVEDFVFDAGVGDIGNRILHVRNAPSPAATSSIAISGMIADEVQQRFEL
UniProt Q92615, sequence (Q92615 whole entry, looked up): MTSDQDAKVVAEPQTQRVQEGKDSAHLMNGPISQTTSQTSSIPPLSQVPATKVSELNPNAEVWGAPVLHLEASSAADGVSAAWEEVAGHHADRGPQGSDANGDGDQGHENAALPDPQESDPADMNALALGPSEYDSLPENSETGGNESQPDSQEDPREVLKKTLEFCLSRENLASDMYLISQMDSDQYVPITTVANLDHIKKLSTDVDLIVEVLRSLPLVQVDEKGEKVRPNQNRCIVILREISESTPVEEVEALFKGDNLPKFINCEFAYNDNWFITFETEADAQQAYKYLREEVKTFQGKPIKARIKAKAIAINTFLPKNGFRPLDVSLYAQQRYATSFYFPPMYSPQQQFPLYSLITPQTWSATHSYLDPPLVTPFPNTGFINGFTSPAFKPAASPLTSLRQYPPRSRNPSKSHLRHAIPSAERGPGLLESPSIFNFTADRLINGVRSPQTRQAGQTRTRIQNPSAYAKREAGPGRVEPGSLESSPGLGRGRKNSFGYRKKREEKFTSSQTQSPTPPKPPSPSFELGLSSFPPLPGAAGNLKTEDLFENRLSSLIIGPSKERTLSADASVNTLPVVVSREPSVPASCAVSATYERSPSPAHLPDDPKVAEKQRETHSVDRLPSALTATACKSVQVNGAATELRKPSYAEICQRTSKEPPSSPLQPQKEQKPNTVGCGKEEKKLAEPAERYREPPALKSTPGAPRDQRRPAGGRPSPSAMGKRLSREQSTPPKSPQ
UniProt Q07666, sequence (Q07666 whole entry, looked up): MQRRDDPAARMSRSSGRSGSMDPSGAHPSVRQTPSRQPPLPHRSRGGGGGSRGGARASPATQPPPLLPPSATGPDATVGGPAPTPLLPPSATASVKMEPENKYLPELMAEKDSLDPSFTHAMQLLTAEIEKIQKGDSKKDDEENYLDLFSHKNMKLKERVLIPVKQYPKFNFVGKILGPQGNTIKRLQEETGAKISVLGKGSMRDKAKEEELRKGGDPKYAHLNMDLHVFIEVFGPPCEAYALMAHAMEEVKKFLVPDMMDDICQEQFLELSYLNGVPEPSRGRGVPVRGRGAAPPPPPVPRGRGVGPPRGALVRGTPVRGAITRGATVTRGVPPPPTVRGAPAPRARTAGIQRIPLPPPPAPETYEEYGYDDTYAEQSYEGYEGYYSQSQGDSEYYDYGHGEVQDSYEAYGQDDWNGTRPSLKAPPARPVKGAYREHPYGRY
UniProt P49137, sequence (P49137 whole entry, looked up): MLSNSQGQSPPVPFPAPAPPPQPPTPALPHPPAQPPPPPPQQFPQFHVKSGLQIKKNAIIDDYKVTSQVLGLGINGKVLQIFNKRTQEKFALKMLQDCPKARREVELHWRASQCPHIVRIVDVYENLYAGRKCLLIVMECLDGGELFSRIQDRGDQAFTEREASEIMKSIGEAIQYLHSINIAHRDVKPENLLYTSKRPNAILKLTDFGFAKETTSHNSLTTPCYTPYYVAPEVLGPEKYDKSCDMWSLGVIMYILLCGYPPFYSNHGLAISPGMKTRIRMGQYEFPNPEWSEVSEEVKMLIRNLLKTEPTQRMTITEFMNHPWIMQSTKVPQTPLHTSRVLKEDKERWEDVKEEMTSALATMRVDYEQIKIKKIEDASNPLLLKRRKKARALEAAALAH

Row | Target | log2 fold change [1] | log2 fold change (volasertib) | log2 fold change [2] | log2 fold change (epoxomicin) | log2 fold change [3] | log2 fold change [4] | log2 fold change [5] | log2 fold change (rosiglitazone) | log2 fold change [6] | log2 fold change [7] | log2 fold change (saracatinib) | log2 fold change (sotrastaurin) | log2 fold change (alvocidib) | log2 fold change (Tubastatin A) | log2 fold change [8] | log2 fold change (defactinib) | log2 fold change (rucaparib) | log2 fold change [9] | log2 fold change (encorafenib) | log2 fold change [10]
1 | MAP2K2 (UniProt P36507) | -0.12 | 0.084 | 0.077 | 0.044 | -0.02 | -0.06 | 0.022 | 0.04 | -0.056 | -0.1 | 0.012 | -0.037 | -0.024 | 0.01 | -0.138 | -0.056 | -0.039 | -0.021 | -0.074 | 0.001
2 | L2HGDH (UniProt Q9H9P8) | -0.088 | -0.014 | 0.006 | -0.02 | -0.023 | -0.067 | -0.027 | 0.031 | -0.11 | -0.325 (active) | -0.009 | 0.091 | -0.039 | -0.002 | -0.017 | -0.011 | -0.005 | 0.012 | -0.022 | 0.049
3 | LAMP2 (UniProt P13473) | 0.018 | 0.069 | -0.023 | 0.083 | -0.009 | 0.019 | 0.059 | 0.007 | -0.016 | -0.032 | 0.078 | 0.123 | 0.056 | -0.061 | 0.105 | -0.047 | -0.055 | -0.088 | -0.026 | 0.062
4 | MARCKS (UniProt P29966) | 0.035 | -0.027 | -0.091 | -0.044 | 0 | 0.268 (active) | -0.043 | 0.03 | -0.014 | 0.089 | 0.019 | 0.077 | -0.016 | 0.039 | 0.005 | 0.009 | -0.02 | -0.02 | -0.014 | 0.002
5 | LNPK (UniProt Q9C0E8) | 0.02 | 0.024 | -0.038 | -0.007 | -0.032 | 0.018 | -0.042 | 0.01 | 0.012 | 0.059 | 0.085 | 0.047 | -0.006 | -0.034 | 0.012 | 0.009 | -0.015 | -0.045 | -0.013 | 0.039
6 | KLHDC4 (UniProt Q8TBB5) | 0.091 | -0.342 | 0.012 | -0.026 | 0.036 | -0.064 | 0.065 | -0.012 | 0.075 | 0.158 | -0.006 | -0.037 | 0.074 | -0.072 | 0.02 | 0.021 | 0.115 | -0.029 | 0.106 | -0.066
7 | MDN1 (UniProt Q9NU22) | -0.109 | -0.334 (active) | 0.093 | 0.006 | -0.119 | -0.076 | 0.031 | 0.08 | -0.027 | -0.287 (active) | -0.029 | -0.035 | -0.143 | 0.033 | -0.092 | -0.166 | -0.067 | 0.018 | 0.018 | -0.049
8 | LARP4B (UniProt Q92615) | 0.025 | -0.15 | 0.061 | -0.037 | -0.052 | 0.073 | 0.034 | -0.02 | 0.096 | -0.218 | -0.009 | -0.083 | 0.004 | -0.033 | -0.025 | -0.037 | 0.273 | 0.02 | 0.094 | 0.032
9 | IPO9 (UniProt Q96P70) | -0.227 (active) | -0.611 (active) | -0.003 | -0.031 | 0.03 | 0.034 | 0.009 | 0.018 | -0.007 | -0.077 | 0.036 | -0.13 | -0.08 | -0.02 | 0.034 | -0.106 | -0.051 | -0.136 | 0.056 | 0
10 | IPO7 (UniProt O95373) | -0.248 (active) | -0.542 (active) | 0.067 | -0.007 | 0.008 | -0.038 | 0.051 | 0.067 | -0.011 | -0.248 (active) | -0.004 | -0.089 | -0.146 | 0.023 | 0.01 | -0.163 | -0.083 | -0.012 | 0.052 | -0.015
11 | KHDRBS1 (UniProt Q07666) | 0.148 | 0.106 | 0.074 | -0.029 | 0.016 | -0.096 | -0.007 | -0.028 | -0.04 | 0.116 | 0.025 | 0.018 | 0.027 | -0.006 | 0 | 0.042 | 0.248 (active) | -0.009 | -0.009 | -0.05
12 | MAPK14 isoform 2 (UniProt Q16539) | -0.223 | -0.398 | -0.019 | 0.02 | 0.081 | 0.001 | 0.039 | 0.007 | -0.029 | 0.074 | 0.486 | -0.085 | -0.021 | 0.145 | 0.559 | -0.25 | 0.127 | -0.029 | 0.91 (active) | -0.014
13 | IKZF1 (UniProt Q13422) | 0.079 | -0.067 | 0.053 | -0.052 | 0.018 | -0.048 | 0.024 | 0.008 | 0.051 | -0.239 | 0.038 | -0.133 | -0.127 | -0.018 | -0.042 | -0.1 | -0.026 | -0.029 | -0.052 | -0.008
14 | MAPKAPK2 (UniProt P49137) | -0.058 | -0.059 | 0.026 | 0.049 | 0.022 | -0.002 | 0.032 | 0.023 | -0.007 | -0.018 | 0.077 | -0.035 | 0 | -0.006 | -0.01 | -0.013 | 0 | -0.022 | 0.139 | 0.023
15 | ME2 (UniProt P23368) | 0.164 | 0.445 (active) | 0.006 | 0.108 | -0.012 | -0.015 | -0.002 | 0.016 | -0.02 | 0.145 | 0.061 | 0.014 | 0.022 | 0.026 | 0.151 | -0.037 | -0.011 | -0.11 | 0.015 | 0.034
